Shown are actives, neighbours in structure and some others; about 3.5% of the full set was active somewhere.
MITF primary: inhibitors of human MITF; O75030; AlphaScreen MITF homodimerization, bead proximity signal; inhibition, % at 2.6 µM; 650,000 compounds, 0.91% hits; AID 1259374; in the data active = inhibition above about 50%;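 note: 0% = vehicle wells with protein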
Target sequence (O75030 whole entry, looked up): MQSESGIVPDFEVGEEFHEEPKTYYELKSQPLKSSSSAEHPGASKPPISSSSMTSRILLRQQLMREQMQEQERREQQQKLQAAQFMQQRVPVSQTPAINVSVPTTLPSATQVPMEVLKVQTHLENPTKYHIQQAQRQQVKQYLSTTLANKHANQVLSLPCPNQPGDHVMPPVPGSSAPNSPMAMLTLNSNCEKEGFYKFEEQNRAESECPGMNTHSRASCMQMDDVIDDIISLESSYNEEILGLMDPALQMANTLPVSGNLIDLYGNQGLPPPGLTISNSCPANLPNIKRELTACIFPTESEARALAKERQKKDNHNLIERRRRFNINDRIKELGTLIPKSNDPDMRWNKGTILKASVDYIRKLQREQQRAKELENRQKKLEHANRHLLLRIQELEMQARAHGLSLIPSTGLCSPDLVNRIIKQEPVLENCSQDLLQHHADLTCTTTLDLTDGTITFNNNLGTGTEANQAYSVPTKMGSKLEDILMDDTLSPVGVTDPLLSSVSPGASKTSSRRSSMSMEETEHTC
FBW7 act: activators of human E3 ligase FBW7. Q969H0. AlphaScreen FBW7–phospho-cyclin E peptide binding, activator screen. normalized activity (activation), % at 26.1 µM. 650,000 compounds, 0.13% hits. AID 1259310; in the data active = normalized activity above about 1.9%;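 note: purified mutant Fbw7 with reduced substrate affinity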
GPR151 activ: activators of human GPR151; 650,000 compounds, 1% hits; Q8TDV0; PathHunter beta-arrestin GPR151 cells, luminescence; activation, % at 11.2 µM; in the data active = activation above about 4.9%;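 note: 0% = median of compound wells and 100% = cells with positive control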
TEAD-YAP block: TEAD-YAP interaction inhibition; HEK-TIYL cells, TEAD-Gal4/YAP UAS-luciferase luminescence; inhibition, % at 9.12 µM; 640,000 compounds, 1.4% hits; AID 1259422; in the data active = inhibition above about 32%;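 note: 0% = median of test compound wells and 100% = reference inhibitor wells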
MITF inh conf: human MITF inhibition, confirmation; shares compounds with MITF primary; AlphaScreen MITF homodimerization, biotin/His-MITF beads; inhibition, % at 2.6 µM; 4,700 compounds, 16% hits;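 active = inhibition above a cutoff derived from the DMSO control wells, cut at about 28% in these data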;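 note: 0% = MITF dimer wells with DMSO only; inhibitors lower the bead chemiluminescence by keeping MITF from dimerizing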
AlphaScreen DR: AlphaScreen optical interference, dose response counter-screen; shares compounds with MITF primary; AlphaScreen optical interference counterscreen, cell-free; IC50, µM; 480 compounds, 6% hits; call rule not given here
AS interf ctr: AlphaScreen optical interference, counter-screen. inhibition, % at 2.6 µM. 4,700 compounds, 7.6% hits. shares compounds with MITF primary. LysRS AlphaScreen counterscreen, signal interference, triplicate. AID 1259376;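 active = inhibition above a cutoff derived from the DMSO control wells, cut at about 30% in these data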
GPR151 confirm: confirmation of human GPR151 activators | shares compounds with GPR151 activ | GPR151 PathHunter beta-arrestin cells, luminescence, 90 min; % of EA-reagent control over plate median | activation, % at 11.2 µM | 6,700 tested, under 10 active;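 active = mean percent activation across replicates above the confirmation screen cutoff of 4.91%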
GPR119 counter: activates human GPR119 in a GPR151 counter-screen; AID 1508611; shares compounds with GPR151 activ; GPR119 PathHunter beta-arrestin cells, luminescence, 90 min; 0 = compound-well median, 100 = enzyme-acceptor control; activation, % at 11.2 µM; 6,700 compounds, 0.3% hits;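 active = mean percent activation in the counterscreen above 29.09%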;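 note: counterscreen on off-target GPR119 to flag nonselective hits from the GPR151 activator screen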
Active calls of the source: *; nt = no result shown.

SMILES | MITF primary | FBW7 act | GPR151 activ | TEAD-YAP block | GPR151 confirm | GPR119 counter | others
CC1CN(CCCOc2cc(Cl)ccc2Cl)CC(C)O1 (configuration not stated) | 67* | 0 | 8.0* | 2 | 0 | -9 | MITF inh conf=2;AS interf ctr=15
Cc1ccc(-c2nnc(N3CCN(C(=O)CN4CCCC4)CC3)c3ccccc23)cc1 | 8 | 0 | 1 | 1 | nt | nt
CCOC(=O)C(NC(=O)c1ccc(N2CC3CC(C2)c2cccc(=O)n2C3)c(NC(=O)c2ccc(Br)o2)c1)C(=O)OCC (configuration not stated) | 4 | 0 | -2 | 1 | nt | nt
N#C/C(=C\c1ccc(-c2ccccc2Cl)o1)C(=O)N1CCOCC1 | 0 | 0 | 1 | -46 | nt | nt
CCOc1ccc(NC(=O)CSc2nnc(-c3ccccc3N)n2C)cc1 | 4 | 0 | 0 | 5 | nt | nt
C/C(=N\NC(=S)NCc1ccco1)c1cccc([N+](=O)[O-])c1 | 3 | 0 | 5.0* | 7 | 2 | 10
COc1cc(CNc2ccc3ncc(-c4cccnc4)n3n2)cc(OC)c1OC | 5 | 0 | 7.8* | -17 | 1 | 4
CC1=C(C(N)=O)C(c2ccc(OCc3ccccc3)cc2)n2nnnc2N1 (configuration not stated) | -3 | 0 | 3 | 3 | nt | nt
CSc1ccc(Cc2nnc(NC(=O)c3cc(C)oc3C)o2)cc1 | 2 | 0 | -1 | 11 | nt | nt
COc1cccc(-c2nc(SCC(=O)O)c3c(=O)n(C)c(=O)n(C)c3n2)c1 | 18 | 0 | 12* | 7 | 0 | 1
CCOC(=O)/C(C#N)=C/Nc1ccccc1NS(=O)(=O)c1cccc(C(C)=O)c1 | -1 | 0 | 2 | -6 | nt | nt
Cn1ccc2cc(-c3cc(NCCCN4CCCC4=O)ncn3)ccc21 | -17 | 0 | 11* | 1 | 0 | 1
COC(=O)N(C)c1nc2ccccc2s1 | 72* | 0 | 5.1* | -20 | 0 | -10 | MITF inh conf=-2;AS interf ctr=-7
CC(C)N1C(=O)C(O)(CC(=O)c2ccc3ccccc3c2)c2ccccc21 (configuration not stated) | 6 | 0 | 6.2* | 2 | -1 | -9
Cc1cccc(C(=O)Nc2sccc2C#N)c1 | -10 | 0 | -1 | -22 | nt | nt
O=C(c1ccncc1)N1CCN(Cc2ccc(Br)cc2)CC1 | 77* | 0 | 10* | 2 | 1 | 16 | MITF inh conf=6;AS interf ctr=22
COc1ccc(NC(=O)c2cnc(N3CCN(c4ncccn4)CC3)c3ccccc23)cc1OC | 63* | 0 | 5.3* | 50* | 0 | 30* | MITF inh conf=-9;AS interf ctr=-4
Cc1ccc(-n2c(=O)c3oc4ccccc4c3n(CC(N)=O)c2=O)cc1 | 54* | 0 | 5.5* | -4 | 0 | -5 | MITF inh conf=11;AS interf ctr=12
O=C1N[C@@H](COCc2ccccc2)C(=O)N2CCN(C(=O)NCc3ccccc3)C[C@H]12 | 75* | 0 | 7.7* | 6 | 0 | 11 | MITF inh conf=72*;AlphaScreen DR=>6.5;AS interf ctr=-3
CC(=O)c1ccc(NC(=O)CSc2nnc(C34CC5CC(CC(C5)C3)C4)n2C)cc1 | 0 | 0 | 6.2* | -23 | -1 | -8
CCN1CCN(CCOc2ccc(C)cc2OC)CC1 | 76* | 0 | 5.8* | 4 | 0 | -2 | MITF inh conf=15;AS interf ctr=19
Cc1nn(C)c(C)c1-c1nc(C(=O)NCc2ccccc2)cs1 | -5 | 0 | 1 | -11 | nt | nt
Cc1ccc(OCCOCCN2CCCCC2)c([N+](=O)[O-])c1 | 77* | 0 | 7.6* | 4 | -1 | -12 | MITF inh conf=12;AS interf ctr=14
CC(C)(C)CN1CCCC(CNS(=O)(=O)c2cccc3cccnc23)C1 (configuration not stated) | 19 | 0 | 6.4* | 3 | 0 | -8
Cn1cnnc1SCCNC(=O)c1cc2ccccc2[nH]1 | 2 | 0 | 1 | -24 | nt | nt
SMILES | MITF primary | FBW7 act | GPR151 activ | TEAD-YAP block | GPR151 confirm | GPR119 counter | others
CC(C)NC(=O)CCn1c(=O)oc2ccccc21 | -1 | 0 | 8.1* | -8 | 0 | -6
COc1ccc(Cl)cc1NC(=O)CCc1nnc2ccc(N3CCN(C)CC3)nn12 | -11 | 0 | 5.1* | -2 | 0 | 2
O=c1[nH]c(=S)[nH]c(O)c1C=Nc1ccccc1Br | -8 | 0 | 1 | -3 | nt | nt
COc1cccc(/C=N/NC(=O)COc2cccc(C)c2C)c1O | -9 | 0 | 4 | 2 | nt | nt
COc1ccccc1-n1c(O)c(C=Nc2cccc(C)c2)c(=O)[nH]c1=S | 20 | 0 | 5.1* | 5 | -1 | 0
CCOc1ccc(CN2CCN(S(=O)(=O)c3ccccc3[N+](=O)[O-])CC2)cc1OC | 34 | 0 | 0 | 0 | nt | nt
Nc1nonc1-c1noc(-c2ccccc2F)n1 | 3 | 0 | -2 | -41 | nt | nt
NC(=O)c1ccccc1-c1ccccc1C(=O)O | 2 | 0 | 1 | 1 | nt | nt
COc1ccc(CCN2C(=O)CC(Cc3ccc(Br)cc3)C2=O)cc1OC (configuration not stated) | 0 | 0 | 5.6* | -4 | -1 | -7
COc1ccccc1C(NC(=O)c1cccnc1)c1cc(Cl)c2cccnc2c1O (configuration not stated) | 4 | 0 | 1 | 19 | nt | nt
COc1cccc(CCNC(=O)c2cc(COc3ccc4ncccc4c3)on2)c1 | -5 | 0 | 5.9* | 32 | -1 | -17
c1ccc(CCn2nnnc2CN2CCN(c3ccccc3)CC2)cc1 | 5 | 0 | 0 | 2 | nt | nt
COc1ccc(-c2nnc(SCC(=O)c3c[nH]c4ccccc34)o2)cc1OC | 3 | 0 | 1 | 7 | nt | nt
CC1CN(C(=O)Cn2c(C(F)(F)F)nc3ccccc32)CC(C)O1 (configuration not stated) | 1 | 0 | 3 | 4 | nt | nt
O=C(Cn1c(SCC(=O)N2CCCC2)nc2ccccc21)NC1CCCCC1 | 17 | 0 | 0 | 1 | nt | nt
Cc1cccc(CN2CCCC(CNS(=O)(=O)Cc3ccccc3)C2)n1 (configuration not stated) | 9 | 0 | -1 | 10 | nt | nt
CN1CCN(CC(=O)NCc2ccc(F)cc2)CC1 | 21 | 0 | 1 | -5 | nt | nt
CCOC(=O)/C(C(N)=O)=C(\OC)C(=O)CC(=O)c1ccc(C)cc1 | 5 | 0 | 5.5* | 6 | 1 | 7
Cc1ccc(C(=O)ON2C(=O)c3ccccc3C2=O)cc1C | 10 | 0 | 7.6* | -5 | 0 | 15

Screening results: PubChem, The Scripps Research Institute Molecular Screening Center
